Structures are written as SMILES. Records with an inconclusive call do not appear. Where a call stands in place of a potency, no number is given. A number with no mark means an inactive call. Calls of active or inactive are those of the source. The call rests on the fitted dose curve; in most records, active means well fitted inhibition curve with a large enough effect; inconclusive means small, poorly fitted or top-dose-only effect; inactive means flat fitted curve, though single readings scatter.
Potency means the concentration at half of the fitted maximal effect.

This experiment is described as follows: P-glycoprotein substrates identified in KB-8-5-11 adenocarcinoma cell line, qHTS therapeutic library screen (AID 1346987). Further: nearly all actives have a fitted effect of over 65% in size. To be noted: KB-8-5-11 (P-gp overexpressing) viability, CellTiter-Glo, 72 h; series mostly up to 44.5 µM. The procedure, abridged:
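Compounds are pinned in dose-response onto KB-8-5-11 cells (500 cells/well, colchicine-free medium) and left 72 h at 37 degree C. CellTiter-Glo luminescence then yields AC50 values.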
A general note: In qHTS, concentration-response curves come from the screen itself.
Regarding `CC(C)c1c2cc(-c3ccnc(NC4CCC(NC5CCOCC5)CC4)n3)ccc2nn1C` (centres undefined), the Potency was 1.84 µM (active).

Take `Cc1cc(C(=O)N2CCCCc3ccccc32)ccc1CNC(=O)N1CCC[C@H]1C(=O)N(C)C`: the Potency result was “inactive”.

In the case of `COc1cc(Br)c(Nc2nc(-c3c(C)nc4ncccn34)cs2)c(Br)c1`, the Potency was 2.31 µM (active).

For `N#Cc1ccc(C(=O)N2CCC3(CC2)N=C(N)c2c(F)ccc(F)c2N3)cn1`, the Potency result is “inactive”.

As to `C/C(=C\C=C\C(C)C1CCC2(C)C3CCC4C(C)(C)C(=O)CCC45CC35CCC12C)C(=O)O` (centres undefined), the Potency result is “inactive”.

As to `CCOc1cc(C(=O)N2CCC(N3CCN(C)CC3)CC2)ccc1Nc1ncc2c(n1)N(C1CCCC1)c1ccccc1C(=O)N2C`, the Potency was 13 µM (active).

For the molecule `CCN1CCN(Cc2ccc(NC(=O)Nc3ccc(Oc4cc(NC)ncn4)cc3)cc2C(F)(F)F)CC1`, the Potency result was “inactive”.

Take `CC(C)C(C#N)O[C@@H]1O[C@H](CO[C@@H]2O[C@@H](C)[C@H](O)[C@@H](O)[C@H]2O)[C@@H](O)[C@H](O)[C@H]1O` (some centres undefined): the Potency result was “inactive”.

Consider `CC(=O)NCC(=O)N1C2CCC1c1cc(Nc3ncc(C(F)(F)F)c(NC4CCC4)n3)ccc12` (centres undefined), for which the Potency was 1.84 µM (active).

On to `CC1(C)CC(NC(=O)C(=O)Nc2ccc(Br)cc2)CC(C)(C)N1`, for which the Potency entry was “inactive”.

With `C=CC(=O)Nc1cccc(CN2C(=O)N(c3c(Cl)c(OC)cc(OC)c3Cl)Cc3cnc(NCCCCN(CC)CC)nc32)c1`, the Potency entry was “inactive”.

Regarding `NC(=O)c1cnc(NCCc2ccc(O)c(Cl)c2)nc1NCc1ccccc1`, the Potency was 10.3 µM (active).

For `COCCOc1cnc2ccn([C@H](C)c3nnc4c(F)cc(-c5cnn(C)c5)cn34)c(=O)c2c1`, the Potency entry is “inactive”.

`O=C(O)c1ccc(CN2CCC(CN[C@@H]3C[C@H]3c3ccccc3)CC2)cc1`: the Potency result is “inactive”.

Regarding `C[C@@H]1O[C@@H](O[C@H]2[C@H](O)[C@@H](O)[C@H](OC[C@H]3O[C@@H](OC(=O)[C@]45CCC(C)(C)C[C@H]4C4=CCC6[C@@]7(C)CC[C@H](O[C@@H]8OC[C@H](O)[C@H](O[C@@H]9O[C@H](CO)[C@@H](O)[C@H](O)[C@H]9O)[C@H]8O)[C@@](C)(CO)C7CC[C@@]6(C)[C@]4(C)CC5)[C@H](O)[C@@H](O)[C@@H]3O)O[C@@H]2CO)[C@H](O)[C@H](O)[C@H]1O` (some centres undefined), the outcome is “inactive [at 9.29 µM]”.

With `CC1(C)CC[C@]2(C(=O)OC3OC(CO)C(O)C(O)C3O)CC[C@]3(C)C(=CCC4[C@@]5(C)CC[C@H](OC6OC(C(=O)O)C(O)C(OC7OC(CO)C(O)C(O)C7O)C6O)C(C)(C)C5CC[C@]43C)C2C1` (some centres undefined), the outcome is “inactive [at 9.29 µM]”.

For the molecule `C[C@]1(CO)CCC[C@]2(C)C3=C(CCC12)COC3` (some centres undefined), the Potency result is “inactive”.

`COc1ccccc1Oc1ccc(N(Cc2cccnc2)S(=O)(=O)CC(F)(F)F)cc1`: the Potency result is “inactive”.

Consider `C=CC[C@]12C[C@@H](OC)C(=O)C(OC)=C1O[C@@H](c1cc(OC)c3c(c1)OCO3)[C@@H]2C`, for which the Potency entry was “inactive”.

Consider `Cc1cnc(Nc2ccc(F)cc2Cl)nc1-c1c[nH]c(C(=O)NC(CO)c2cccc(Cl)c2)c1` (centres undefined), for which the Potency was 3.66 µM (active).

As to `CC[C@H](NC(=O)[C@H](CS(=O)(=O)CC1CC1)N[C@@H](c1ccc(F)cc1)C(F)(F)F)C(=O)C(=O)NC1CC1`, the Potency entry was “inactive”.

`CC1OC(OC2C(CO)OC(OCC3OC(OC(=O)C45CCC(C)(C)CC4C4=CCC6C7(C)CCC(OC8OC(CO)C(O)C(OC9OC(CO)C(O)C(O)C9O)C8O)C(C)(C)C7CCC6(C)C4(C)CC5)C(O)C(O)C3O)C(O)C2O)C(O)C(O)C1OC1OC(CO)C(O)C(O)C1O` (centres undefined): the activity change, negative = cytotoxicity is 9.79% [at 9.29 µM].

Take `COc1cc(O)cc(C)c1C(=O)OC1C(CO)OC(OC2C(O)C(O)C(O)C(O)C2O)C(O)C1O` (centres undefined): the Potency entry is “inactive”.

For the molecule `CC(C)c1cc2c(c(O)c1O)[C@@]13CCCC(C)(C)[C@@H]1[C@H](OC3=O)C2=O`, the Potency entry is “inactive”.

As for `C=C1C(=O)O[C@H](CCC)[C@H]1C(=O)O`, the Potency result is “inactive”.

Turning to `CC(C)CC1NC(=O)C2CC3(O)c4ccccc4NC3N2C1=O` (centres undefined), the Potency result is “inactive”.

Take `CCC(C)C(=O)O[C@H]1CCC=C2C=C[C@H](C)[C@H](CC[C@@H](O)C[C@@H](O)CC(=O)O)[C@H]21` (some centres undefined): the Potency entry is “inactive”.

For `O=C(CC(c1ccccc1)c1ccccc1)N1CCN(C(c2ccccc2)c2ccccc2)CC1`, the Potency was 16.4 µM (active).

`C=C1C[C@]23C[C@H]1CC[C@H]2[C@]1(C)CCC[C@@](C)(C(=O)O)[C@H]1[C@@H]3C(=O)O`: the Potency result is “inactive”.

For the molecule `CC(C)O[C@@H]1O[C@H](CO)[C@@H](O)[C@H](O)[C@H]1O`, the Potency result was “inactive”.

With `C[C@@H]1CC[C@@]2(OC1)O[C@H]1C[C@H]3[C@@H]4CC=C5C[C@@H](O)CC[C@]5(C)[C@H]4CC[C@]3(C)[C@H]1[C@@H]2C`, the Potency result was “inactive”.

In the case of `C=C(CCC1=C(C)[C@H]2[C@H](CC3[C@@H]4CC=C5C[C@@H](O)C[C@@H](O)[C@]5(C)C4[C@H](O)C[C@@]32C)O1)CO[C@@H]1O[C@H](CO)[C@@H](O)[C@H](O)[C@H]1O` (some centres undefined), the Potency was 1.53 µM (active).

`C[C@@H]1O[C@@H](O[C@H]2[C@H](OC(=O)[C@]34CCC(C)(C)C[C@H]3C3=CCC5[C@@]6(C)C[C@H](O)[C@H](O[C@@H]7O[C@H](CO)[C@@H](O[C@H]8OC[C@](O)(CO)[C@H]8O)[C@H](O)[C@H]7O)[C@@](C)(CO)C6[C@H](O)C[C@@]5(C)[C@]3(C)C[C@H]4O)OC[C@H](O)[C@@H]2O)[C@H](O)[C@H](O)[C@H]1O[C@@H]1OC[C@@H](O)[C@H](O[C@@H]2OC[C@](O)(CO)[C@H]2O)[C@H]1O` (some centres undefined): the activity change, negative = cytotoxicity is 9.78% [at 9.29 µM].

For `CC(C)NCC(C(=O)N1CCN(c2ncnc3c2C(C)CC3O)CC1)c1ccc(Cl)cc1` (centres undefined), the Potency entry was “inactive”.

Consider `C[C@@H]1C(=O)OC[C@H]2C(C(=O)O)=C[C@@H]3CC(C)(C)C[C@]312`, for which the Potency result was “inactive”.

In the case of `C[C@@H]1CN(Cc2ncccn2)C[C@H]1c1nc2c(cnn2C2CCOCC2)c(=O)[nH]1`, the Potency entry is “inactive”.

On to `CNC(=O)c1ccccc1Nc1nc(Nc2ccc3c(c2OC)CCCC(N2CCN(CCO)CC2)C3)ncc1Cl` (centres undefined), for which the Potency was 8.2 µM (active).

`CC[C@]1(O)CC2CN(CCc3c([nH]c4ccccc34)[C@@](C(=O)OC)(c3cc4c(cc3OC)N(C)[C@H]3[C@@](O)(C(=O)OC)[C@H](OC(C)=O)[C@]5(CC)C=CCN6CC[C@]43[C@@H]65)C2)C1` (some centres undefined): the Potency is 1.03 µM (active).

For `C[C@@H]1CC[C@]2(C(=O)O)CC[C@]3(C)C(=CCC4[C@@]5(C)CC[C@H](O)C(C)(C)C5C(O)C[C@]43C)[C@@H]2[C@]1(C)O` (some centres undefined), the Potency result is “inactive”.

(Values after PubChem BioAssay (NCATS).)
